Data: the OligoGym collection

Molecular target: DDB2
Experiment: pooled miR-30 sensor sort-seq; sequence = guide strand
Details: shRNA
Further: reference of the scale not given here.

Sequence	sensor-assay potency score (higher = more potent)
TCTGAGTCACATCTTCTGCTAG	-0.241
TAATACAATCTCGGAGGTCTTC	-0.478
TCCATCGAACACGTCGATCGTC	-0.818
TGACACATCATCTTCCCTGAGT	0.0365
TAGAGCTGACACATCATCTTCC	0.382
TAATATCCGGTAAGAATCCAGA	-0.584
TTCGGCTACTAGCAGACACATC	-1.25
TACAATCTCGGAGGTCTTCTGG	-0.449
TCGAACACGTCGATCGTCCTCA	-0.285
TACAACTTTTGAAATTAGGATC	-0.816
AACTTTTGAAATTAGGATCTGG	0.321
TTTGCCGTCCATGTTCAGCAGG	-0.642
TCAAATAACTGCTTGATCCCTC	0.323

Molecular target: DDX28
Experiment: as above
Details: shRNA

Sequence	sensor-assay potency score (higher = more potent)
TTGGATTTTGTGGTCATCCAGA	-0.675
ATAATTGACAACCAGCTCCACA	-0.971
TAGTCCTGGAAGACTTCTCCTT	-1.12
TATGTCTCGGGAGCTCTTCTGG	-0.986
TTCTGCTCTGTCACGATGCTTG	-0.667
TTGACAACCAGCTCCACACCAG	-0.162
TAGCTGAGAGTCTTGCCACTGC	-0.373
TTCCAGGAAGCTTTCATCCAGC	-0.626
TTCGTCGGGACTGCGGACCGTG	-0.386
TAGTGCGTGCAGCACACGGGGC	-1.65
TCATCCAACACCAAGAAGGAGA	-0.925
TAATCTTGCAGCGTTGGGGGGA	-0.579

Molecular target: DDX49
Experiment: as above
Details: shRNA

Sequence	sensor-assay potency score (higher = more potent)
TCTGTTGCGATCAGGATCCGGT	0.242
TCTTTCTGCTTCATCATGGAGT	-0.0519
TTGATCTGCTCCTCGATGGCGT	0.0961
TTGATCTCACACTCTCTTCGCA	-0.0453
TTCTTCTTGATCTGCTCCTCGA	-0.688
TTTGATCTCACACTCTCTTCGC	-0.199
TAGATGCTGGACTTGAACTTGG	-0.112
TGATCTCACACTCTCTTCGCAC	-1.01
TTGATGACCACCTGTACCGTAG	-0.168
TCGTACTGTGTCACCAGCGTGA	-0.48
TCATCCATCACCAGGAAGCGGA	-1.17
TTGTGGTTGATGACCACCTGTA	-0.316

Molecular target: DEF6
Experiment: as above
Details: shRNA

Sequence	sensor-assay potency score (higher = more potent)
TCTTCCAGCAGTCTGGTCTGAG	-0.41
TTCATCTGGACATTCCAGTGTT	0.421
TTCTTCATCTCGCCGAGCTTTC	-1.29
